Screening results from PubChem.
FLuc inh: firefly luciferase inhibition; P08659; purified firefly luciferase, luminescence, 8 min; Potency, µM (doses to about 57.1 µM), usual class: inhibitors; 2.2% of 72,000 active; AID 411; active means well fitted inhibition curve with a large enough effect; inconclusive means small, poorly fitted or top-dose-only effect; further: nearly all actives have a fitted effect of over 40% in size
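Here, luciferase activity is measured as luminescence following an 8 min room-temperature reaction at 10 uM ATP, pH 7.2. Every library sample is titrated.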
PK Bst: modulators of Bacillus stearothermophilus pyruvate kinase; AID 361; purified pyruvate kinase, luminescence ATP production; ribose 5-phosphate activator present at AC10; 1.2% of 51,000 active; Potency, µM; in the data active means potency below about 11 µM; inconclusive means mostly about 12 µM to 25 µM;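 the screen sought inhibitors and activators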
GBA mod: modulators of human glucocerebrosidase; P04062; purified enzyme, resorufin glucoside fluorescence (screen aimed at inhibitors), 20 min; Potency, µM; 1.1% of 48,000 active; AID 360; in the data active means potency below about 15 µM; inconclusive means mostly about 16 µM to 33 µM;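 further: the screen sought inhibitors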
Target sequence (P04062 whole entry, looked up): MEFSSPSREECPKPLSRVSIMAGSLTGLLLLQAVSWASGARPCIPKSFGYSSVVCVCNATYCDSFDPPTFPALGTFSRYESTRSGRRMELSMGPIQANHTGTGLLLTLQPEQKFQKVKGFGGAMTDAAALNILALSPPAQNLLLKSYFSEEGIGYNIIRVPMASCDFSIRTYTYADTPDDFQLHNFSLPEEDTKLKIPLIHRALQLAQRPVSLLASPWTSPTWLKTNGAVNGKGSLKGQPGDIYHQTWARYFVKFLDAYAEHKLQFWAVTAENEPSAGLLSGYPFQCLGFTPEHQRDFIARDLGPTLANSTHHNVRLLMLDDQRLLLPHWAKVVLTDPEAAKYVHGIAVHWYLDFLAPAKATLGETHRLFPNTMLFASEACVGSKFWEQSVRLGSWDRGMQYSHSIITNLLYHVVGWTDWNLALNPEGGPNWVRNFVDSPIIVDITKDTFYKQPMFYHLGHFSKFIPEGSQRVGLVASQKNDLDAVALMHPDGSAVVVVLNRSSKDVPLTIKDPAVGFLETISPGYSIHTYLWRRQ
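Wild-type enzyme at 0.2 nM final in 50mM citric acid/KH2PO4, 10mM sodium taurocholate, 0.01% tween-20, pH 5.9, with resorufin beta-D-glucopyranoside at 30 uM final. Compounds titrated, 20 min at RT, red fluorescence read; AC50 from titration.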
Numbers stand for hits; - = inactive; ? = inconclusive; . = no result given; [ ] = remark or other dose. Hits are enriched below; roughly 3.2% of the tested compounds scored in any of these assays.

SMILES	FLuc inh	PK Bst	GBA mod
COc1ccc(OC)c(NC(=O)c2cc3ccccc3o2)c1	-	.	?
CCOc1ccc(N2C(=O)c3cccnc3C2Nc2ccc(F)cc2)cc1 (stereo not drawn)	-	-	-
CCc1nnc(NC(=O)c2ccncc2)s1	-	-	-
CCSC1=C(C#N)C2(CCCCC2)C(C#N)=C(N)N1	16µM	-	-
COc1ccc(N2CCN(S(=O)(=O)c3cccc(C(F)(F)F)c3)CC2)cc1	-	-	-
COc1ccc(-c2ccc(C(=S)N3CCN(C(C)=O)CC3)o2)cc1	-	-	-
Cc1ccc(-c2cnc(-c3ccncc3)o2)cc1	13µM	.	.
COc1cccc(C=Nc2ccc3c(c2)OCCO3)c1O	4µM	?	-
CC(C)COc1ccc(-c2nnc(-c3ccncc3)o2)cc1	-	2.32	-
COc1cccc(C(=O)Nc2cccc(SC)c2)c1	12.6µM	.	.
CC(=O)Nc1c(C)cc(OCC(=O)O)cc1C	-[11.4 µM]	.	.
C=CCOC(=O)C(C#N)c1nc2ccccc2nc1N1CCC(C(=O)OCC)CC1 (stereo not drawn)	-	-	.
Cc1ccc2nc(-c3ccc(NC(=O)c4ccc(N)cc4)c(S(=O)(=O)O)c3)sc2c1	-[11.4 µM]	.	.
CC(C)=N[C@H](C(=O)O)C(C)(C)S	-[11.4 µM]	.	.
O=C(NC1=NCCS1)c1cc2ccccc2o1	5µM	.	.
O=C(NC1=NCCS1)C12CC3CC(C1)CC(C(=O)NC1=NCCS1)(C3)C2	-	-	-
CN(C)S(=O)(=O)c1ccc(C(=O)Nc2ccc(OCC(=O)N3CCOCC3)cc2)cc1	16µM	.	.
O=c1cnc2cnc(Oc3cccc(Cl)c3)nc2n1C1CC1	-[11.4 µM]	.	.
c1ccc(-c2onc3cc4c(cc23)OCCO4)cc1	12.6µM	.	.
Cc1cnc(CNc2nc(-c3c(C)noc3C)nc3ccccc23)cn1	-[2.29 µM]	.	.
O=C1NC(c2ccccc2)C(C(=O)c2cccs2)C(O)(C(F)(F)F)N1 (stereo not drawn)	-	-	-
CC(C)(C)c1csc(NC(=O)c2ccc(Cl)s2)n1	16µM	-	15
O=C(Nc1cccc(Cl)c1)c1ccc2c(=O)n3c(nc2c1)CCCCC3	13µM	?	-
Cc1cc(C)c2c(n1)nn1c(NCCCn3ccnc3)cc(C)nc21	-	-	-
O=C1[C@@H]2[C@H]3[C@H](O)[C@H](O)C/C(=N/OCc4ccccc4)[C@H]3CC[C@H]2C(=O)N1c1ccc(F)cc1F	-[11.4 µM]	.	.
SMILES	FLuc inh	PK Bst	GBA mod
CC1CCN(CC[S-])CC1.O.O.[Cl][Pt]	-[11.4 µM]	.	.
CN1C(=O)NC(c2ccc(O)cc2)C(C(=O)c2cccs2)C1(O)C(F)(F)F (stereo not drawn)	-	-	15
Cc1nc2cnc(N3CCNCC3)nc2n(-c2ccccc2)c1=O	-[11.4 µM]	.	.
Cc1cnc(NC(=O)COc2ccccc2Cl)s1	1.3µM	1.4	-
C[C@@]12CCC(=O)C=C1CC[C@H]1[C@@H]2[C@@H](O)C[C@]2(C)[C@@H]1CC[C@@]2(O)C(=O)COC(=O)C1CCCC1	-[11.4 µM]	.	.
COc1ccc(NC(=O)CN2c3cccc4cccc(c34)S2(=O)=O)cc1	-	1.4	-
CC(C)CO[C@H](c1ccc2c(c1)OCO2)[C@H](C)Br	-[11.4 µM]	.	.
CCOc1ccc(OCC(=O)N2CCOCC2)cc1	-	-	-
COC(=O)c1sccc1NC(=O)c1ccc(OC)cc1	-	-	-
COc1ccc2ccccc2c1C1CC(=O)N2CN(C)CSC2=C1C#N (stereo not drawn)	?	-	14.5
O=C1C2=CC[C@H]3C(=O)N(c4cccc(Oc5ccccc5)c4)C(=O)[C@@H]3[C@@H]2[C@H](O)[C@@H]2O[C@H]12	-[11.4 µM]	.	.
O=c1c2c3c(sc2ncn1/N=C/c1ccco1)CCCC3	-	.	.
c1ccc2nc3c(nc2c1)sc1nc2ccccc2n13	-	?	-
COc1ccc(NC(=O)Nc2ccc(N(C)C)cc2)cc1	13µM	.	-
COc1cccc(C(=O)Nc2ccc3nc(N4CCN(c5ncccn5)CC4)cc(C)c3c2)c1OC	-	-	8.7
Cn1c(=O)c2[nH]c(CCCCC(=O)O)nc2n(C)c1=O	-[11.4 µM]	.	.
Clc1ccc(-c2nnc(-c3ccccc3Cl)o2)cc1	13µM	.	.
CC(C)(O)c1cc(=O)sc2nc3ccccc3n12	25µM	-	-
O=C(N[C@@H](CO)[C@@H](O)c1ccc([N+](=O)[O-])cc1)C(Cl)Cl	-	.	.
COc1ccc(NC(=O)c2cc(C(C)C)on2)cc1OC	-	.	-
c1ccc(N2CCN(c3nc4cc5c(cc4s3)OCCO5)CC2)cc1	-	-	-
Cc1cc(C(=O)NC2=NCCS2)cs1	16µM	.	-
c1cc(-c2nnc(-c3ccncc3)o2)ccn1	-	.	.
CC(=O)Nc1ccc(Oc2ccc3nc(C)[nH]c3c2)cc1	-	-	.
Cc1ccc(S(=O)(=O)NCCCOC(=O)Nc2ccncc2)cc1	-	-	8.86
SMILES	FLuc inh	PK Bst	GBA mod
Cc1cccc(-n2ncc3c(N4CCCC4)ncnc32)c1	1.6µM	5.4	-
C[C@@H](N1CCOCC1)[C@@](O)(c1ccccc1)c1ccccn1	-[11.4 µM]	.	.
c1coc(CNc2nc(N3CCCCC3)nc3ccccc23)c1	-	-	9.6
N#Cc1ccc(CN2CCCC3(CCNCC3)C2)cc1	-[11.4 µM]	.	.
COc1ccccc1NC=C1C(=O)OC(C)(C)OC1=O	16µM	.	.
Clc1ccc(Br)cc1-c1nc(-c2ccncc2)no1	-	-	-
CN1CCN(c2ncncc2-c2ccc(N(C)C)cc2)CC1	-[2.29 µM]	.	.
O=C(O)C[C@@H](C(=O)O)c1ccccc1[N+](=O)[O-]	-[11.4 µM]	.	.
CSc1nc2nc(-c3ccccc3)cc(C(F)(F)F)n2n1	-	-	10.8
COc1ccccc1NC(=O)c1oc2ccccc2c1NC(=O)c1cc(OC)c(OC)c(OC)c1	-	-	-
C=C(NC(=O)C(=C)NC(=O)c1csc(C2=N[C@@H]3c4csc(n4)[C@@H]4NC(=O)c5csc(n5)[C@@H]([C@](C)(O)[C@H](C)O)NC(=O)[C@@H]5CSC(=N5)/C(=C/C)NC(=O)[C@@H]([C@H](C)O)NC(=O)c5csc(n5)[C@]3(CC2)NC(=O)[C@@H](C)NC(=O)C(=C)NC(=O)[C@@H](C)NC(=O)[C@@H]([C@@H](C)CC)N[C@H]2C=Cc3c([C@H](C)O)cc(nc3[C@@H]2O)C(=O)O[C@H]4C)n1)C(N)=O	-	.	.
C=CCn1cnc2c(c1=O)c1nc3ccccc3nc1n2/N=C/c1ccccn1	-	-	8.4
CC(=O)c1cc2c(cc1NS(=O)(=O)c1ccc3c(c1)OCCO3)OCO2	-	-	-
COC(=O)c1[nH]c2c(c1C)C(=O)CCC2	-	-	-
O=C(COc1ccc(S(=O)(=O)N2CCCC2)cc1Cl)Nc1ccc2c(c1)OCO2	-	-	-
CCn1c(=N)n(CCO)c2ccccc21	-	-	-
COc1ccc(NC(=O)Nc2ccc3nccnc3c2)cc1	6.3µM	.	.
Cc1cc(C(=O)Nc2sc3c(c2C#N)CCCCC3)cs1	16µM	-	-
Cc1ccc(S(=O)(=O)NC(=O)Nc2ncn[nH]2)cc1	-[11.4 µM]	.	.
COc1ncc2nc(-c3ccc(F)cc3)c(=O)n(CCC#N)c2n1	-[11.4 µM]	.	.
NCC[C@H](N)C(=O)O	-[11.4 µM]	.	.
COc1cc(C(=O)Nc2cccc(-c3nc4cc(C)ccc4o3)c2C)cc(OC)c1OC	-	.	.
O=C(NCCN1CCOCC1)c1nn2c(c1Cl)NC(c1ccccc1)CC2C(F)(F)F (stereo not drawn)	-	-	-
COc1ccc(OC(=O)c2cc3ccccc3o2)cc1	7.9µM	?	.
COc1cccc([C@H]2Oc3ccc(OC)cc3/C(=N\O[C@@H]3O[C@H](COC(C)=O)[C@H](OC(C)=O)[C@H](OC(C)=O)[C@H]3OC(C)=O)[C@@H]2O)c1	-[11.4 µM]	.	.
SMILES	FLuc inh	PK Bst	GBA mod
CC(=O)OC[C@H]1O[C@@H](CCO/N=C2/[C@H]3O[C@@H]3[C@@H](O)[C@H]3[C@H]2CCn2c(=O)n(-c4ccccc4)c(=O)n23)C=C[C@@H]1OC(C)=O	-[11.4 µM]	.	.
O=C1C[C@H]2C(=O)[C@@H]1[C@@H](C(=O)O)[C@H]2C(=O)O	-[11.4 µM]	.	.
N#CCSc1nc2cc(C(=O)N3CCC(C(N)=O)CC3)ccc2c2nc3ccccc3n12	-	0.47	-
Clc1ccc(Cn2ncc3c(N4CCCCC4)ncnc32)cc1	-	-	.
CSc1nc2nc(C)cc(-c3ccccc3)n2n1	-	-	-
O=C(CSc1nnnn1Cc1ccccc1)Nc1ccc2c(c1)OCCO2	-	-	-
Cc1ccccc1-c1nnc(-c2ccccc2)o1	13µM	.	.
CCc1nnc(NC(=O)Nc2ccc(OC)cc2)s1	-	-	-
COc1ccc(CNC(=O)Nc2ccc(OC)cc2)cc1	-	-	-
